Consider 63 molecules from PubChem BioAssay AID1825 (The Scripps Research Institute Molecular Screening Center, 2009).

For orientation: inhibition means the change of the read-out against control, counted positive when it falls.

SMILES strings stand for the structures. About 2,300 (0.79%) of roughly 290,000 compounds were called active. Rule as the data show it: active = inhibition above about 22%; inactive = the rest. Only a selection was taken, and actives are over-represented in it overall.

The test in a line: IEC-6 cell viability reduction – luminescence, cytotoxicity control for KLF5 inhibitor project, primary screen (AID 1825).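 Also: 0% = plate median of test compound wells and 100% = cytotoxic reference compound wells.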 The following applies: IEC-6 cytotoxicity, at 5 µM, hits give high values.
For `COc1cccc2sc(N(CCCN(C)C)C(=O)C(c3ccccc3)c3ccccc3)nc12`, the inhibition is 3.5% (inactive).
The result for `Nc1nonc1-n1nnc(C(=O)N/N=C\c2ccncc2)c1CN1CCCCC1` reads -0.8% (inactive); that for `CCCC1=Nc2cc(C(=O)NCc3ccco3)ccc2Sc2ccccc21`, 62.9% (active).
The result for `COc1cc(N=Cc2c(O)c3ccccc3oc2=O)c(OC)cc1Cl` reads 2.7% (inactive).
The figure for `O=C(COC(=O)c1cc(S(=O)(=O)N2CCCCC2)ccc1Cl)NCc1ccco1` is 6.2% (inactive); for `NC(=O)c1oc2ccccc2c1NC(=O)Cc1ccccc1` it is -3.9% (inactive).
Turning to `CCC(C)N1CC(=O)N2Cc3[nH]c4ccccc4c3C[C@H]2C1=O` (stereo partly drawn), the inhibition is 9.4% (inactive).
Turning to `COCCN1C(=O)N(c2ccc(Cl)cc2)C(=O)C1CC(=O)Nc1cc(OC)cc(OC)c1` (stereo not drawn), the inhibition is -2.6% (inactive).
For `COc1ccccc1CNC(=O)C1CCN(S(=O)(=O)c2ccc3c(c2)CC(C)N3C(=O)C2CC2)CC1` (stereo not drawn), the inhibition was 3.9% (inactive).
As to `Cc1cc(N/N=C\c2ccc(Br)cc2)nc(-n2nc(C)cc2C)n1`, the inhibition was -0.5% (inactive).
The result for `COc1ccccc1N1CCN(C(=O)c2ccc(Cl)c(S(=O)(=O)N3CCCC3)c2)CC1` reads -2.9% (inactive).
As for `O=C(CSc1nnc2ccc(-c3ccncc3)nn12)N1CCCCC1`, the inhibition was -4.1% (inactive).
The figure for `COc1ccccc1NC(=O)CN(c1ccccc1OC)S(=O)(=O)c1ccccc1` is -4.1% (inactive).
As for `CCn1cc(/C=C(\NC(=O)c2cc(OC)c(OC)c(OC)c2)C(=O)N2CCN(C)CC2)c2ccccc21`, the inhibition was 6.9% (inactive).
Consider `Cc1cccc(/C=N/NC(=O)CNc2cccc3ccccc23)n1`, for which the inhibition is 37.6% (active).
On to `CC(=O)NCCNC(=O)c1cc(-c2cccc3ccccc23)nc2ccccc12`, for which the inhibition was 4.3% (inactive).
With `CCOc1ccc(Cn2nnc(C(=O)NCc3ccccc3)c2N)cc1`, the inhibition is 4.7% (inactive).
The figure for `COc1ccc(Nc2oc(-c3ccccc3Cl)nc2C#N)cc1` is 26.1% (active); for `C/C(=N\NC(=O)c1ccoc1C)c1ccccc1O` it is 98.7% (active); for `O=C(CSc1nnc(CNC(=O)c2ccc(F)cc2)o1)Nc1ccc2c(c1)OCO2` it is 8.3% (inactive).
The result for `O=C(Cc1ccc(-c2ccccc2)cc1)NC(c1ccccc1)c1ccccc1` reads -1.8% (inactive); that for `COc1ccc2[nH]cc(/C=C(/C#N)S(=O)(=O)c3ccccc3)c2c1`, -0.2% (inactive).
The result for `O=C(Cc1ccccc1)Nc1ccc(NC(=O)c2cccnc2)cc1` reads 0.2% (inactive); that for `COc1ccc(CCNC(=O)c2ccccc2OCc2ccccc2)cc1`, -0.9% (inactive); that for `CCOC(=O)C1=C(c2ccc(OC)cc2)C(=O)c2ccccc2C1=O`, -1.7% (inactive).
For the molecule `CC1CCCN(S(=O)(=O)c2ccc(-c3ccc(=O)[nH]n3)o2)C1` (stereo not drawn), the inhibition was 2.6% (inactive).
As for `CC(=O)Nc1c2c(nn1-c1cccc(C)c1)CSC2`, the inhibition is 2.5% (inactive).
Regarding `Cc1ccc(NC(=O)CN(C)C(=O)c2ccc(Br)o2)cc1`, the inhibition was -4.8% (inactive).
The result for `CC1CCCCN1S(=O)(=O)c1ccc(C(=O)Nc2nnc(-c3cccs3)o2)cc1` (stereo not drawn) reads 29.2% (active).
For the molecule `Cc1cc(C(=O)NC2CC(C)(C)Cc3c2cnn3-c2ccccc2)n[nH]1` (stereo not drawn), the inhibition is 7.1% (inactive).
The result for `C/C(=N\NC(=O)c1ccccc1F)c1ccccn1` reads 29.2% (active); that for `CC(C)(C)c1cc2cccnc2n1Cc1cccc(F)c1`, -9.9% (inactive); that for `CCOc1cc(C(=O)N2CCc3cc(OC)c(OC)cc3C2)ccc1OC(F)F`, 90% (active).
`COc1ccc2c(c1OC)C(=O)OC2Nc1nc(-c2ccccc2)cs1` (stereo not drawn): the inhibition is 21.9% (active).
The figure for `COC(=O)NC1(C(F)(F)F)NC(=O)N(C2CCCCC2)C1=O` (stereo not drawn) is 1.9% (inactive).
The figure for `Cc1ccc(NS(=O)(=O)c2ccc(F)cc2)nc1` is 1.3% (inactive); for `Cc1cccc(C(=O)N2CCN(S(=O)(=O)N3CCCCC3)CC2)c1` it is -0.2% (inactive); for `CC(=O)NC1=NN(C(C)=O)C(C)(CCS(=O)(=O)c2ccc(Cl)c(Cl)c2)S1` (stereo not drawn) it is -1% (inactive).
For `CCSc1nnc(-c2cc3c(s2)-c2ccccc2CC3)o1`, the inhibition is 5.3% (inactive).
For `Cc1onc(C(=O)NCc2ccc(F)cc2)c1[N+](=O)[O-]`, the inhibition was -2.3% (inactive).
With `CCOc1cccc(-n2nnnc2-c2ccc(OC)cc2)c1`, the inhibition is 58.4% (active).
With `CCCc1nc(NCc2ccc3c(c2)OCO3)c2nnn(Cc3ccccc3Cl)c2n1`, the inhibition is 0.3% (inactive).
Consider `Cc1cccnc1NC(=O)c1cccc(S(=O)(=O)N2CCN(c3ccc(F)cc3)CC2)c1`, for which the inhibition was 2.3% (inactive).
The result for `CC(C)C(=O)NCC(c1cccs1)S(=O)(=O)c1ccc(F)cc1` (stereo not drawn) reads 7.2% (inactive); that for `Cc1cccc(N2C(=O)N3[C@H](c4ccc(F)cc4)[C@@H]4C(=O)N(C5CCCCC5)C(=O)[C@@H]4[C@]3(Cc3ccccc3)C2=O)c1`, -6% (inactive).
The figure for `S=c1[nH]c(-c2cccs2)cn1-c1ccccc1` is -0.4% (inactive).
With `Cc1ccc2cc(C)c(N3CCN(c4ccc(F)cc4)CC3)nc2c1`, the inhibition is -5.5% (inactive).
As for `COc1ccc(C2=NOC(C(=O)NCc3ccco3)C2)cc1OC` (stereo not drawn), the inhibition is 43.3% (active).
The result for `COc1ccccc1-c1nnc(SCC(=O)Nc2ccccc2)o1` reads -0.6% (inactive).
The figure for `CCCC1=Nc2cc(C(=O)NCCN3CCCC3)ccc2Sc2ccccc21` is -2.7% (inactive).
The result for `Cc1cccc(N2C(=O)c3cccnc3C2=O)c1` reads 3.1% (inactive); that for `CC1CN(C(=S)Nc2ccccc2F)CC(C)O1` (stereo not drawn), 1.8% (inactive).
For the molecule `CCSc1nnc(NC(=O)c2ccc(C)cc2)s1`, the inhibition was 2.1% (inactive).
Regarding `CCOC(=O)N1CCN(CCC(=O)Nc2ccccc2)CC1`, the inhibition is -5.3% (inactive).
As to `NC(=O)Cn1cc(/C=N\NS(=O)(=O)c2ccccc2)c2ccccc21`, the inhibition is 1.4% (inactive).
With `Cn1cccc1/C=N/NC(=O)CNc1cccc2ccccc12`, the inhibition was 47.6% (active).
With `CSCc1nnc(NC(=O)c2ccc(S(=O)(=O)N3CCCCC3C)cc2)o1` (stereo not drawn), the inhibition is -0.9% (inactive).
The result for `Cn1nccc1C(=O)NC1CCCc2c1cnn2-c1ccccc1F` (stereo not drawn) reads 25.7% (active).
Regarding `CCc1c(C)nc2c(-c3ccccc3)c(C)nn2c1Nc1ccc(NC(C)=O)cc1`, the inhibition is -10.5% (inactive).
The result for `CCOC(=O)c1c(C)[nH]c2c1-c1ccccc1C(=O)C2=O` reads 43.3% (active); that for `CSc1ncc(Cl)c(C(=O)Nc2cc(C)ccc2C)n1`, 4.1% (inactive); that for `CC(C)c1ccc(/C=C2\NC(=O)NC2=O)cc1`, -2.7% (inactive).
The result for `CCN1/C(=C\c2ccc3ccccc3[n+]2CC)Sc2cc(C)ccc21` reads 54.6% (active).
